# Experimental data: the supplement of paper PMC10849652
# The full data set covers some 8,800 targets. This sample favours those with a hit. About 0.5% of all pairs of compound and target were hits. A number with no mark means an inactive call.
# How the values were obtained:
# Assay in all cases: log2 fold change, soluble protein after heating vs DMSO (PISA); higher = thermal stabilisation; K562 lysate, 10 uM; active = over 0.2 and 3.5 SD of the protein, either way, in both replicates (recomputed)
# [1] = compound: Cc1cn(-c2cc(NC(=O)c3ccc(C)c(Nc4nccc(-c5cccnc5)n4)c3)cc(C(F)(F)F)c2)cn1 [nilotinib]
# Procedure, shortened: (§1)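 Pellets of K562 cells were dounce-homogenised in PBS pH 7.4 with 1 mM MgCl2, and the crude extract was held at 1 mg/mL protein for a 30 min treatment with 10 μM compound. Aliquots were heated for 3 min over 48°C-58°C and pooled before NP-40 was added to 0.5% at 4°C. The supernatant from 21,000xg for 90 min was quantified by TMTpro 16plex LC-MS/MS with channel sums equalised. Values are reported from duplicates as log-two fold change in thermal stability relative to solvent controls.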
# [2] = compound: Cc1nc(Nc2n[nH]c3c2CN(C(=O)N[C@H](CN(C)C)c2ccccc2)C3(C)C)c2sccc2n1
# Procedure, shortened: as §1
# [3] = compound: Cc1nc(Nc2ncc(C(=O)Nc3c(C)cccc3Cl)s2)cc(N2CCN(CCO)CC2)n1 [dasatinib]
# Procedure, shortened: as §1
# [4] = compound: Cc1ncc(-c2ccnc(Nc3ccc(S(C)(=O)=O)cc3)n2)n1C(C)C
# Procedure, shortened: as §1
# [5] = compound: Cn1cc(-c2ccc3c(c2)CCN3C(=O)Cc2cccc(C(F)(F)F)c2)c2c(N)ncnc21
# Procedure, shortened: as §1
# [6] = compound: Cn1cc(CNCC2CCN(c3ncc(C(=O)NO)cn3)CC2)c2ccccc21 [quisinostat]
# Procedure, shortened: as §1
# [7] = compound: Cn1cncc1[C@@](N)(c1ccc(Cl)cc1)c1ccc2c(c1)c(-c1cccc(Cl)c1)cc(=O)n2C [tipifarnib]
# Procedure, shortened: as §1
# [8] = compound: NC(=O)Nc1cc(-c2cccc(F)c2)sc1C(=O)N[C@H]1CCCNC1
# Procedure, shortened: as §1
# [9] = compound: NC(=O)c1cnc(N[C@@H]2CCCC[C@@H]2N)nc1Nc1cccc(-n2nccn2)c1
# Procedure, shortened: as §1
# [10] = compound: NC1(c2ccc(-c3nc4ccn5c(=O)[nH]nc5c4cc3-c3ccccc3)cc2)CCC1
# Procedure, shortened: as §1
# [11] = compound: NCC(=O)Nc1ccc(-n2nc(C(F)(F)F)cc2-c2ccc3c(ccc4ccccc43)c2)cc1
# Procedure, shortened: as §1
# [12] = compound: O=C(CCCCCCC(=O)Nc1ccccc1)NO [vorinostat]
# Procedure, shortened: as §1
# [13] = compound: O=C(O)c1ccc2c(c1)nc(Nc1cccc(Cl)c1)c1ccncc12 [silmitasertib]
# Procedure, shortened: as §1
# [14] = compound: O=C1NC(=O)C(c2cnc3ccccn23)=C1c1cn2c3c(cc(F)cc13)CN(C(=O)N1CCCCC1)CC2
# Procedure, shortened: as §1
# [15] = compound: c1cn2cc(-c3ccc4cn[nH]c4c3)nc(Nc3ccc(N4CCOCC4)cc3)c2n1 [entospletinib]
# Procedure, shortened: as §1
# UniProt P15313, sequence (P15313 whole entry, looked up): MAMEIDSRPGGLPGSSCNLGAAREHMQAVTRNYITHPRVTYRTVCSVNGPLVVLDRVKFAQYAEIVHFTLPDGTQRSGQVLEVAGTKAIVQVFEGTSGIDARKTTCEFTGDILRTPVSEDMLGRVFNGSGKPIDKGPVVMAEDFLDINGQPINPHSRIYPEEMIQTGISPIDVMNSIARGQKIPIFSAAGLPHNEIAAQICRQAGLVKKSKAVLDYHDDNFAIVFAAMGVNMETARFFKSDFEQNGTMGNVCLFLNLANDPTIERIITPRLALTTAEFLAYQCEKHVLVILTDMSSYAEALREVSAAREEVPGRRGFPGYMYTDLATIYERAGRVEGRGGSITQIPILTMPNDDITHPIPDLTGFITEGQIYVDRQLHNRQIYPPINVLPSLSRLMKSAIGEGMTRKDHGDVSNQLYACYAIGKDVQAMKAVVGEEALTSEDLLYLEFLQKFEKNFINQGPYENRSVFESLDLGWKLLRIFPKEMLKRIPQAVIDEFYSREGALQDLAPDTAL
# UniProt Q8N4Q1, sequence (Q8N4Q1 whole entry, looked up): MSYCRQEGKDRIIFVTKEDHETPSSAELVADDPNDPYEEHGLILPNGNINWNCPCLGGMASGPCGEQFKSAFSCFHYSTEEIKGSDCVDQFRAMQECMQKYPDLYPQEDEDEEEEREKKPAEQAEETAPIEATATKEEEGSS
# UniProt Q9BYV8, sequence (Q9BYV8 whole entry, looked up): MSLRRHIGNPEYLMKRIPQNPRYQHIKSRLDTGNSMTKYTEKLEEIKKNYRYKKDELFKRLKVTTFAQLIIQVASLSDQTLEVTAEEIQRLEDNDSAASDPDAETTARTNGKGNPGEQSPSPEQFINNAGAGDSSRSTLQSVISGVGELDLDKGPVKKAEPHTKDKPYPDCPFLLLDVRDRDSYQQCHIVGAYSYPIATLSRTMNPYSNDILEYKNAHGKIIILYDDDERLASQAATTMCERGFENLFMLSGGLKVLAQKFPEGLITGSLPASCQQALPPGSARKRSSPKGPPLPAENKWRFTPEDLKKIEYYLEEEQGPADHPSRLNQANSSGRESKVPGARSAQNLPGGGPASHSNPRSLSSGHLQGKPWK
# UniProt O75808, sequence (O75808 whole entry, looked up): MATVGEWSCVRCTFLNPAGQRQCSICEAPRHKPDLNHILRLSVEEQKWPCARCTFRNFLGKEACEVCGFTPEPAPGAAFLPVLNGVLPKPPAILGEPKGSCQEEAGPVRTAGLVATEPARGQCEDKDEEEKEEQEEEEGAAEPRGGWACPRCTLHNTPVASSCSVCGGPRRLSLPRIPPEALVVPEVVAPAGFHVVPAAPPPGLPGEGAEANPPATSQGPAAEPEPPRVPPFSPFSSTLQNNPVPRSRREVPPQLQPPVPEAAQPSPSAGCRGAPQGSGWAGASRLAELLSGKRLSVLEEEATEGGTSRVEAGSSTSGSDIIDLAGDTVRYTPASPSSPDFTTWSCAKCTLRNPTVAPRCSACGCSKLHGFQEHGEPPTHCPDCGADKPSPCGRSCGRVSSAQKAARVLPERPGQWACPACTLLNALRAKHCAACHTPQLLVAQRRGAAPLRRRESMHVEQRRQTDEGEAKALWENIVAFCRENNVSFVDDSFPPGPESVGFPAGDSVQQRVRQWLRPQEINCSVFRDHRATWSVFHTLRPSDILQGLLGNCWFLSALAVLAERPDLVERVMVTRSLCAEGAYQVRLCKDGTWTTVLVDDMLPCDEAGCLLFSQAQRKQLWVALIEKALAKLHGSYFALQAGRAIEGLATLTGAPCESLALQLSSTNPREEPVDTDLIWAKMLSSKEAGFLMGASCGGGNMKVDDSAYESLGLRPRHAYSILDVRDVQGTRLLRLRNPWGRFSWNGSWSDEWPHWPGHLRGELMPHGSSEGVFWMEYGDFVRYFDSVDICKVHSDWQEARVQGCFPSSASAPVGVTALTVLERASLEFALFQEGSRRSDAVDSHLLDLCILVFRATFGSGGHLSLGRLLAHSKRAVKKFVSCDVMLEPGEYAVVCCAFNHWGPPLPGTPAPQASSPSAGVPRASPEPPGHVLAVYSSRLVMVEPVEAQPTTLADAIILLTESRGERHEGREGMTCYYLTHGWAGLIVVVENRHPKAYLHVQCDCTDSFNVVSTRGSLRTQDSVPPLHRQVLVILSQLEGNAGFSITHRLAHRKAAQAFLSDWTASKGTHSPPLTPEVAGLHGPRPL
# UniProt Q8NBU5, sequence (Q8NBU5 whole entry, looked up): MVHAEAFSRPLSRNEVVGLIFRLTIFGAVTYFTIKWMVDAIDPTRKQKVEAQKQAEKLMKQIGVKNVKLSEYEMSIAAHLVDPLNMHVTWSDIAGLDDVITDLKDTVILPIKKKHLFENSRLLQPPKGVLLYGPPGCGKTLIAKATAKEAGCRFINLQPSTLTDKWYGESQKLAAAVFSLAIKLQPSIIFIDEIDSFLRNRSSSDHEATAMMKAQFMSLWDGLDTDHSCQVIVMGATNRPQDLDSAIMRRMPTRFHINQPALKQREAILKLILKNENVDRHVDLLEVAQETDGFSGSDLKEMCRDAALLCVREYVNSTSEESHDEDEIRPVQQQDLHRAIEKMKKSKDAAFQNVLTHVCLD
# UniProt O95319, sequence (O95319 whole entry, looked up): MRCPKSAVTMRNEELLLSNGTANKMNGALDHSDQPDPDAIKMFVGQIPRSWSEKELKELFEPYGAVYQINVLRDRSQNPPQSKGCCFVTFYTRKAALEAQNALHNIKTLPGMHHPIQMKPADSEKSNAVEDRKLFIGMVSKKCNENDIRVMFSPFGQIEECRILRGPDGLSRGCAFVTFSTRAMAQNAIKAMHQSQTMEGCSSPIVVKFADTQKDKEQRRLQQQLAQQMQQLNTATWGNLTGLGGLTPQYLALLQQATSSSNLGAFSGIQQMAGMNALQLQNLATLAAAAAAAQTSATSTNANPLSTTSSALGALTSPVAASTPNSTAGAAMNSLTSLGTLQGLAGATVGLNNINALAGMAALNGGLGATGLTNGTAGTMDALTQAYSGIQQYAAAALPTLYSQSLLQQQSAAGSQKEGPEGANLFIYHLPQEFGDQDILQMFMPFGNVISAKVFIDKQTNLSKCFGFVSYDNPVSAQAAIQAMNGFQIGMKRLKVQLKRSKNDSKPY
# UniProt Q96SN8, sequence (Q96SN8 whole entry, looked up): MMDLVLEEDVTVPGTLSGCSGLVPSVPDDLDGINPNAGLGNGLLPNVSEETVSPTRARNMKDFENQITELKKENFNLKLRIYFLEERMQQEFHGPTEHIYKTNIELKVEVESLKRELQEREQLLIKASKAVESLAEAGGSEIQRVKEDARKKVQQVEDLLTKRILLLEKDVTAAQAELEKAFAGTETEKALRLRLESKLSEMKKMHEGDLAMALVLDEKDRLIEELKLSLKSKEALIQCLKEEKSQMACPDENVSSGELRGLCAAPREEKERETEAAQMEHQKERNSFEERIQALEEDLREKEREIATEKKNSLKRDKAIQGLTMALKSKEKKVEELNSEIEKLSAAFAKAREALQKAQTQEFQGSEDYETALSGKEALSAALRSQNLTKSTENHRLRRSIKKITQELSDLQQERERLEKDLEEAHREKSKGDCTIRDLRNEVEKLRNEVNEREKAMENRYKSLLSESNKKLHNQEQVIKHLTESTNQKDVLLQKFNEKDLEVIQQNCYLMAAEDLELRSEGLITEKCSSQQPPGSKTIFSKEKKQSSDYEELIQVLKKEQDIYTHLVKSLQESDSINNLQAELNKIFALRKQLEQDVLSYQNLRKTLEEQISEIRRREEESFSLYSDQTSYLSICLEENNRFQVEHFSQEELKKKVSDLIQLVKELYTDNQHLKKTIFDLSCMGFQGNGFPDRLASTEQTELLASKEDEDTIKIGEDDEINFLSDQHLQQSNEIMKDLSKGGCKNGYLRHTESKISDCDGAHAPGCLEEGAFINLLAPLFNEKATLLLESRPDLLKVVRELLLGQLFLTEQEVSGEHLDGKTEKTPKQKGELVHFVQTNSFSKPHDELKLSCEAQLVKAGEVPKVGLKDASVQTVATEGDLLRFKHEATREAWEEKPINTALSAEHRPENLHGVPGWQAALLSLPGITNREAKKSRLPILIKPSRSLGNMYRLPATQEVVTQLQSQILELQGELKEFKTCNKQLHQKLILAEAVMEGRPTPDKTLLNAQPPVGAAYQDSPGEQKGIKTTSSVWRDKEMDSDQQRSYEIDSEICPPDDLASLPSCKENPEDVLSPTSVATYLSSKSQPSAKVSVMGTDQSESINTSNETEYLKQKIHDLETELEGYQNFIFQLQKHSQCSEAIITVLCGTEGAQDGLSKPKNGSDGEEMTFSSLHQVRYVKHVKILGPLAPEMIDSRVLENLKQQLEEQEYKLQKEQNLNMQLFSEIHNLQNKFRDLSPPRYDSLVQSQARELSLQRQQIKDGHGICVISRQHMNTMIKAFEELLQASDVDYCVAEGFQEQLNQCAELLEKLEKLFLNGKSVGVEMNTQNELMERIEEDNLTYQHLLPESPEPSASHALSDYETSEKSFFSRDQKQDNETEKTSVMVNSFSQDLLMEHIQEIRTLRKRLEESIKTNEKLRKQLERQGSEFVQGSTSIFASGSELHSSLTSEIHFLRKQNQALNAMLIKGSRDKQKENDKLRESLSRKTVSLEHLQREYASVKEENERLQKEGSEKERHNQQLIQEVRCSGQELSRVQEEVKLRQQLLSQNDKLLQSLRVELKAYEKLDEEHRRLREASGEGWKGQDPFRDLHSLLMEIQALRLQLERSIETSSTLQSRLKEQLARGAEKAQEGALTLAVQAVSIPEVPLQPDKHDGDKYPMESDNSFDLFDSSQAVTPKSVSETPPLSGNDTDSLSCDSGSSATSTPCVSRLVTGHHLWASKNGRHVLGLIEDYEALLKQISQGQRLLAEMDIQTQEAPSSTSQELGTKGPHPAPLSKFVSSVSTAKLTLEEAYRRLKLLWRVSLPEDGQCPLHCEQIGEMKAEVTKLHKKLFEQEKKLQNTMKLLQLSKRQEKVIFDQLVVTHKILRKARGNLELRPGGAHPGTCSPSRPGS
# UniProt Q9Y6H1, sequence (Q9Y6H1 whole entry, looked up): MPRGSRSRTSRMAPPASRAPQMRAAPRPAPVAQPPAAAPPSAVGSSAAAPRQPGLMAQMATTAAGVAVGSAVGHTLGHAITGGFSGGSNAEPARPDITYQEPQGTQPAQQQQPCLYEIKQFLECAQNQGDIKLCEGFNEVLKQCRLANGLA
Target,log2 fold change [1],log2 fold change [2],log2 fold change [3],log2 fold change [4],log2 fold change [5],log2 fold change [6],log2 fold change [7],log2 fold change [8],log2 fold change [9],log2 fold change [10],log2 fold change [11],log2 fold change [12],log2 fold change [13],log2 fold change [14],log2 fold change [15]
ATAD1 (UniProt Q8NBU5),0.073,-0.015,0.001,-0.153,0.039,-0.072,-0.072,-0.001,0.027,-0.031,-0.047,-0.617 (active),0.021,0.002,0.008
BUD23 isoform 3 (UniProt O43709),-0.003,-0.008,0.035,-0.084,0.035,0.009,0.015,0.035,-0.076,-0.017,0.007,0.014,-0.07,-0.021,0.055
ATP6V1B1 (UniProt P15313),-0.024,0.029,0.034,-0.045,-0.021,-0.029,-0.036,0.01,0.019,0.008,-0.005,0.083,-0.013,-0.006,0.014
CARNMT1 (UniProt Q8N4J0),0.019,-0.016,0.003,-0.019,0.006,-0.173,0.011,0.004,0.019,-0.023,0.005,0.027,0.008,-0.028,-0.039
BUB1B isoform 3 (UniProt O60566),0.007,-0.012,-0.015,0.014,0.024,-0.076,-0.013,0.028,-0.003,-0.004,0.004,-0.376 (active),0.015,0.006,0.013
CBR1 (UniProt P16152),0.046,0.046,0.1,0.076,-0.02,0.113,-0.001,-0.021,-0.02,0.016,-0.01,-0.377 (active),-0.024,0.033,0.006
C5orf51 (UniProt A6NDU8),-0.061,0.006,-0.029,0.017,0.02,-0.066,0.026,0.1,0.002,-0.023,0.042,-0.501 (active),0.036,-0.003,0.015
AURKA (UniProt O14965),-0.065,0.209,0.226,0.174,0.027,-0.117,-0.088,0.18,-0.04,-0.05,-0.008,-0.236,0.135,0.1,0.167
CFDP1 (UniProt Q9UEE9),-0.008,0.051,0.029,0.035,0.009,-0.102,0.013,-0.038,-0.013,-0.026,-0.009,0.095,-0.05,-0.078,-0.012
CDK13 (UniProt Q14004),-0.081,0,0.004,-0.051,0.005,0.068,0.032,-0.039,0.033,0.131,-0.089,-0.088,0.093,-0.012,-0.013
CELF2 isoform 3 (UniProt O95319),0.054,0.038,-0.015,-0.028,-0.043,0.036,-0.129,-0.037,-0.021,0.068,0.036,-0.028,-0.012,-0.041,0.033
CAPN15 (UniProt O75808),0.018,-0.045,-0.124,0.014,0.007,0,0.04,0.025,-0.08,0.054,0.028,-0.504 (active),-0.016,-0.081,-0.043
CHCHD4 isoform 2 (UniProt Q8N4Q1),-0.029,0.023,-0.035,-0.031,-0.018,-0.156,0.018,0.032,-0.008,-0.028,0.06,0.207,-0.145,-0.027,0.01
CBX1 (UniProt P83916),0.006,-0.003,0.017,0,-0.027,-0.004,-0.008,-0.004,0.062,0.012,0.029,0.092,-0.046,-0.01,-0.018
CES2 isoform 4 (UniProt O00748),-0.073,-0.115,0.065,0.098,-0.087,-0.042,0.05,-0.029,0.033,0.001,0.049,0.307,-0.093,0.177,-0.034
AURKAIP1 (UniProt Q9NWT8),-0.072,-0.019,0,0,-0.058,-0.02,-0.041,0.055,0.042,-0.071,0.073,0.08,-0.01,0.071,-0.081
CDK5RAP2 (UniProt Q96SN8),0.024,-0.009,-0.002,0.056,-0.015,-0.081,-0.011,-0.006,-0.104,-0.001,0.042,-0.156,0,0.026,-0.042
CHD5 (UniProt Q8TDI0),-0.007,0.021,0.038,-0.022,0.007,-0.082,0.005,0.02,-0.019,0.01,0.059,-0.261 (active),0.007,0.042,0.025
CHCHD2 (UniProt Q9Y6H1),-0.102,0.039,0.016,-0.075,0.031,-0.049,0.058,-0.014,-0.029,0.136,-0.022,-0.301 (active),0.044,-0.017,-0.06
CEP41 (UniProt Q9BYV8),0.001,0.034,0.043,-0.008,-0.077,-0.068,-0.027,-0.128,0.066,0.076,0.002,-0.558 (active),-0.026,-0.152,-0.017
ATP11A (UniProt P98196),-0.046,-0.053,0.018,0.011,0.035,0.002,0.019,0.043,-0.045,-0.012,0.168,-0.265 (active),0.106,0.009,-0.054
